# Biological target: NEFH
# Assay: pooled miR-30 sensor sort-seq; sequence = guide strand
# Details: shRNA
# Note: reference of the scale not given here.
row,Sequence,sensor-assay potency score (higher = more potent)
1,TTCGACAGCAGGTTCCTTCTTC,0.393
2,TATTGCTAACAGAAATTCCTGT,0.67
3,TTTGGGTTTAGCGTCTTCCTTC,-0.21
4,TTCAACTTTGGATTCTTTGGGC,0.436

# Biological target: NEIL1
# Assay: as above
# Details: shRNA
row,Sequence,sensor-assay potency score (higher = more potent)
1,TTGGTCCTTATCTTCTGGCTCA,-0.526
2,ATGTCAGCCTTGACCTTCCGGG,-0.984
3,TCTTAGGAAGGTCTCTCTTTGC,-1.22
4,TTCTTTTTGCGGGACTTGCGCC,-1.12
5,TGAACTGCTGGTACTCCTGCAA,-0.0198
6,TCTGTCCTCAGGACTCAGCTGT,-0.0425
7,TGGGATGTCAGCCTTGACCTTC,-1.09
8,TTGCAGTCCTCTTAGGAAGGTC,-0.51
9,TTTCGTAGCACACTCTCCCTGA,0.529
10,TGAGTGACATAGCTCCAGCAGG,-1.15
11,TACTCCTGCAAGACACAGGGCC,-0.384
12,TATCTTCTGGCTCAGGGTCAGC,-1.69

# Biological target: NEK11
# Assay: as above
# Details: shRNA
row,Sequence,sensor-assay potency score (higher = more potent)
1,ATGGAGTACATCAACACTCAGC,-1.37
2,TATATGAGCAGCCTCCTTCTGA,-0.668
3,TTTTGTTGAAGCACGTATCTTC,0.706
4,TACATCAACACTCAGCTGCTGA,-0.0516
5,TTAGGTTCTGTAGCTGCTCATC,-0.837
6,TTCGCTAGCATTCTGATGCCTT,0.204
7,TTCTCTGGTCTTTCTAACGCTA,-0.53
8,TAAGTCTCGATGAAGTATCCTC,-0.275
9,TTAGAAGTCGAGAAACTCCAAA,-0.797
10,TTCCTGAATTTTATCGTCCAGA,-0.793
11,TTTGTGTCTAGAGAAGTGCAAC,-1.07
12,TTTTCTGTACTTCTGACAGTGC,-0.562

# Biological target: NEK7
# Assay: as above
# Details: shRNA
row,Sequence,sensor-assay potency score (higher = more potent)
1,TAGGTCGCCAGCATCTGCTAGT,-0.288
2,TCTCATATAGTAGACAGCCAAG,-1.88
3,TTAAAATGCTTGATCATTCTGG,0.745
4,TAAACTTCACTAAATTGTCCGC,-0.329
5,TAATGAACACATTAGCTGGTTT,-0.362
6,TAAACATAGGTGACGTCTGGTC,-1.09
7,TAGTTCATTATCTTCAATGAAT,-1.2
8,TTTTCATGTATTCTCTCTGGAG,-0.779
9,TATATCTCTATGCATGACTCTT,-0.469
10,TTAGCTGGTTTTATATCTCTAT,-0.684
11,TTGAGCTGAAAAACCGGCCAAG,-1.05
12,TCTATCTTCTTACACAGTGAGT,-1.04

# From the OligoGym collection
